The full list was thinned out, with hits kept by preference.
HttQ103 aggreg – qHTS Multiplex Assay to Identify Dual Action Probes in a Cell Model of Huntington: Aggregate Formation (GFP); PC12 HttQ103-GFP aggregates, Acumen cytometry, 40 h; Potency, µM (series often up to 46.1 µM), most hits filed as inhibitors; actives 1.1% (n = 220,000); AID 1688, 2009; note: nearly all actives have a fitted effect of over 60% in size
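PC12 cells stably carrying ecdysone-inducible HTT exon 1 Q103–GFP were induced with tebufenozide (100 nM final) and treated with library compounds in titration. GFP aggregates in lysates were counted by laser scanning cytometry.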
HTT cytoprotect – qHTS Multiplex Assay to Identify Dual Action Probes in a Cell Model of Huntington: Cytoprotection (ATP); PC12 HTT-Q103 induced, cytoprotection, ATP luminescence, 40 h; Potency, µM (titrated, usually from 56.4 µM), most hits filed as activators; actives 0.14% (n = 230,000); AID 1471, 2008; note: nearly all actives have a fitted effect of over 45% in size
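Readout: ATPlite luminescence (ATP level). Model: stable PC12, inducible Htt exon1 Q103-GFP. Inducer: tebufenozide, 100 nM final. Compounds: dose series. No G418 in medium.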
PNC assembly inh – High Content Assay for Compounds that inhibit the Assembly of the Perinucleolar Compartment | actives 3.1% (n = 140,000) | PC3M PTB-GFP, PNC prevalence imaging, 16 h; active compounds read low | activity change (PNC), negative = inhibition, % at 10 µM;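 active = readout at or below -70, meaning at least 70% loss of cells showing the perinucleolar compartment, a nuclear body marking cancer cells; inconclusive = readout between -30 and a set limit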
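PC3M cells stably expressing PTB-GFP, 750–1000 cells/well, treated 16 h at 37 °C with compound (23 nl of library stock), in duplicate. After paraformaldehyde fixation and Hoechst stain, imaged at 20x; PNC prevalence scored by image analysis.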
Hits are given with their value; - = inactive; ? = inconclusive; . = no result shown; [ ] = dose if it differs, or a comment. Unless noted, calls come from the whole dose curve; as a rule, active = well fitted curve in the direction sought with a large enough effect; inconclusive = small, poorly fitted or top-dose-only effect, or another doubt; inactive = no such curve, though single readings can be large; an effect the other way counts as inactive or inconclusive.

SMILES	HttQ103 aggreg	HTT cytoprotect	PNC assembly inh
CCOc1ccc(OCC)c(NC(=O)C2COc3ccccc3O2)c1 (centres undefined)	-	-	-
CCOc1ccc(OCC)c(NC(=O)CN2CCN(c3cc(C)ccc3C)CC2)c1	-	-	-
CCOC(=O)N1CCN(C(=O)c2ccccc2Oc2ccccc2)CC1	-	-	?
CCOC(=O)N1CCN(C(=O)Cc2cccs2)CC1	-	-	?
CCCN(CCC)C(=O)Cn1c(=O)n(CCCCC(=O)NC2CCCC2)c(=O)c2ccccc21	-	-[10 µM]	?
Cc1ccc(/C=C/C(=O)O)cc1S(=O)(=O)NCCCO	-	-[10 µM]	-
Cc1[nH]c(=O)c(C#N)c2c1CSC(C)(C)C2	-	-	-100
CCN(CC(=O)NC1CCCCCC1)S(=O)(=O)c1ccccc1	-	-[10 µM]	-80.3
CCOc1ncccc1C(=O)Oc1ccc2c(c1)OCO2	-	-[10 µM]	-
CC1(C)N=C(/C=N/O)C=[N+]1[O-]	-	-	-
CCOc1ccc(C(=O)Nc2ccc(-c3nc4ccccc4[nH]3)cc2)cc1[N+](=O)[O-]	-	-[10 µM]	-116
O=C(Nc1cccc2nsnc12)c1cccnc1	-	-[10 µM]	-
CCOc1cc2c(cc1OCC)C(c1ccc(OC)cc1)N(c1ccccc1)C(=O)C2 (centres undefined)	-	-[10 µM]	-
CCCCOC(=O)c1[nH]c2c(c1C)C(=O)CC(c1cc(OC)c(OC)c(OC)c1)C2 (centres undefined)	?	-	-
CN(/N=C/c1ccncc1)c1cnn(-c2ccc(F)c(Cl)c2)c(=O)c1Cl	-	-	?
Cc1ccsc1/C=N\NC(=O)c1ccc2c(c1)OCO2	-	-	-
CCOc1ccccc1C1CC(c2ccc(Br)cc2)Nc2nc(N)nn21 (centres undefined)	-	-	-114
Cc1ccc(/C=C/C(=O)OCC(=O)NCCN2C(=O)CSC2=O)o1	-	-	.
CN(C)CCc1c[nH]c2ccc(CC3COC(=O)N3)cc12 (centres undefined)	-	-	.
CCOC(=O)c1nn(-c2ccccc2)c2nnc(Cc3ccc(Cl)cc3)c(=O)n12	-	.	-
Cc1nc([N+](=O)[O-])c(Sc2nc3ccccc3[nH]2)n1Cc1ccccc1	?	?	-
Cc1sc2ncnc(N/N=C/c3ccccc3O)c2c1C	2.5µM	-[10 µM]	?
O=C(Cn1cnc2scc(-c3ccccc3)c2c1=O)N1CCOCC1	?	-[0.074 µM]	-
S=c1[nH]nc(C2CCCCC2)n1/N=C/c1ccncc1	0.22µM	-	.
COc1cccc(CNC(=O)c2cc3oc4ccccc4c3n2C)c1OC	-	-[10 µM]	-106
SMILES	HttQ103 aggreg	HTT cytoprotect	PNC assembly inh
COc1ccc(N2Cc3ccccc3C2=NC(=O)c2cncc(Br)c2)cc1	-	-[10 µM]	.
CCC(C)NC(=O)CN(c1ccc(OC)cc1)S(=O)(=O)c1ccc(NC(C)=O)cc1 (centres undefined)	-	-	-127
CCc1ccccc1NC(=O)C(C#N)Cc1cccnc1 (centres undefined)	-	-[10 µM]	-82
CCc1ccccc1NC(=O)CSc1nnc([C@@H](N)Cc2ccccc2)o1	-	-	-
O=C(Nc1cccc(S(=O)(=O)N2CCCCC2)c1)Nc1ccc(Cl)cc1Cl	14.1µM	-[10 µM]	-
Fc1ccccc1C1CCN(Cc2nc(CC3CC3)no2)C1 (centres undefined)	-[9.22 µM]	-[10 µM]	.
Cc1ccccc1Nc1nc2nonc2nc1N1CCOCC1	-	-[10 µM]	-
Oc1ccc[n+](CCCCC[n+]2cccc(O)c2)c1	-[9.22 µM]	-[10 µM]	.
c1ccc(CNc2ncnc3ccccc23)cc1	4.47µM	-[10 µM]	-
CC1(C)NC(=O)N(CC(O)COC2CCCCC2)C1=O (centres undefined)	-	-[10 µM]	-
COc1cc(CCC(=O)OCC(=O)Nc2ccccc2C(C)C)cc(OC)c1OC	-	-[10 µM]	-110.8
CCOc1ccc(NC(=O)NNC(=O)C2CCC(C(C)(C)C)CC2)cc1 (centres undefined)	-[9.22 µM]	-[10 µM]	.
Cc1cc(C)n2cc(CSc3ccccn3)nc2n1	-	?	.
Cc1ccc(C(=O)N2CCN(c3cccc(Cl)c3)CC2)cc1C	?	-[10 µM]	?
CCCCN1C(=O)/C(=C/C=C2\N(C)c3ccccc3C2(C)C)SC1=S	12.6µM	-	-
CNCCCOc1ccc(Cl)cc1C(C)(C)C	-[9.22 µM]	-	.
COc1cc(Cn2c(C(=O)O)cc3sccc32)cc(OC)c1OC	-	-[10 µM]	-
Cc1ccc(S(=O)(=O)CC2CSc3nc(N)cc(=O)n32)cc1 (centres undefined)	-	-[0.074 µM]	-
Cc1cccc(N2CCN(C(=O)c3ccccn3)CC2C)c1 (centres undefined)	-	-	.
CSc1nnc(CNC(=O)C23CC4CC(CC(C4)C2)C3)n1Cc1ccccc1	-	-[10 µM]	-115.1
CC1CCCCN1C(=O)CSc1nnc(Cc2ccccc2)n1C (centres undefined)	-	-[10 µM]	-100
CCOc1ccc(C)cc1S(=O)(=O)N1CCCCC1	-	-[0.074 µM]	-
COc1ccccc1N1CCN(C(=O)/C=C/c2ccc(C)cc2)CC1	-	-[10 µM]	-
Cc1ccc(-n2nnnc2SC(C)C(N)=O)c(C)c1 (centres undefined)	-	-	-
CC(=O)Nc1nc2c(c3c1c(=O)oc1ccccc13)CC(C)CC2 (centres undefined)	-	-[10 µM]	-100.0
SMILES	HttQ103 aggreg	HTT cytoprotect	PNC assembly inh
Cc1ccc2c(n1)sc1c(-c3ccccc3)c(C#N)c(N)nc12	13µM	-	-
COc1ccccc1NS(=O)(=O)c1cccc(NC(=O)Nc2ccc(Cl)cc2)c1	?	-	.
COc1cccc(/C=C/C(=O)OCC(=O)Nc2cc(S(=O)(=O)N3CCOCC3)ccc2C)c1	-	-	.
NC(=O)c1nsc(C(=O)N(c2ccc(Cl)cc2)C(C(=O)NCC2CCCO2)c2cccs2)c1N (centres undefined)	-[9.22 µM]	-[10 µM]	.
CCc1cccc(C)c1NC(=O)C1CCCO1 (centres undefined)	-	-	?
CCCCCCCC(=O)N/N=C(/C)c1c(O)cc(C)oc1=O	-	-	-
COC(=O)c1cn(C)c2ccc(S(=O)(=O)N3CCOCC3)cc2c1=O	-	.	.
Cc1ccc(Nc2cnn(C34CC5CC(CC(CC(=O)O)(C5)C3)C4)c(=O)c2Cl)c(Cl)c1	-	-	.
COc1cc(C2NC(=O)NC(C)=C2C(=O)OCC2CCCO2)ccc1O (centres undefined)	-	-[1.9 µM]	-
CCc1ccccc1NC(=O)c1nnn(CC(=O)Nc2ccccc2C)c1N	-	-	-102
CCC(C)(C)c1ccc(OCCCC[n+]2ccc(C)cc2)c(C(C)(C)CC)c1	18µM	-	.
C=CCNc1nc(-c2ccc([N+](=O)[O-])cc2)cs1	-	.	-114
CC(C)(C)OC(=O)NCCCC[C@H](NC(=O)c1nc[nH]c1C(=O)NC1CCN(C(=O)OC(C)(C)C)CC1)C(=O)OC(C)(C)C	-[9.22 µM]	-[10 µM]	.
CCOC(=O)c1cc(NC(=O)Nc2ccccc2Cl)c(C)nc1C	-[9.22 µM]	-	.
N#C/C(=C/c1ccc(Br)o1)C(N)=O	-	-[10 µM]	-87.1
COc1ccc(Nc2nc(-c3sc(N)nc3C)cs2)cc1	-	-[10 µM]	?
COc1ccccc1NC(=O)CNC(=O)c1ccccc1C	-[9.22 µM]	-	-108
CCCCN(CC)Cc1ccc(CNC(=O)Nc2ccccc2)o1	-[9.22 µM]	-	-
CC(C)C1Cc2c(sc3[nH]c(=S)n(Cc4ccccc4)c(=O)c23)CO1 (centres undefined)	?	-	?
Cc1nn(Cc2ccc(Cl)cc2)c(C)c1NC(=O)Cn1nc([N+](=O)[O-])c(Cl)c1C	-	-	-
CCOc1ncccc1C(=O)OCc1ccc([N+](=O)[O-])cc1	-	-	.
CC1CCCCC1n1c(=S)[nH]c2ccccc2c1=O (centres undefined)	20µM	-[0.074 µM]	?

Assay outcomes as filed in PubChem.
